Source: PubChem BioAssay AID1159580 (chemical genetic matrix, 2015)
The whole screen tested about 5,500 compounds, of which about 2,000 (36%) were called active. Inconclusive results (about 18%) are left out. Cut-off read from the data, not from the text of the source: active = normalized growth mostly below about 0.91 (no sharp cut-off); inconclusive = no clear call, values can overlap the other calls; inactive = mostly above about 0.92. Some of the results follow.

Assay: chemical genetic growth profiling, strain panel (AID 1159580);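 note: tested at 20 µM; growth read once vehicle control cultures reached saturation at 30 °C; 1 = growth at the plate median or of vehicle wells; lower values mean less growth of the strain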
Details: growth OD

Measured: normalized growth

CC(=O)OCC1=C(C(=O)O)N2C(=O)[C@@H](NC(=O)CCCC(N)C(=O)O)C2SC1 (some centres not stated)
inactive: S. cerevisiae deletion strains, locus YJR075W, strain HOC1, stronger effect = lower value 1.05 | S. cerevisiae deletion strains, locus YKL009W, strain mrt4, stronger effect = lower value 0.996 | S. cerevisiae deletion strains, locus YKL068W, stronger effect = lower value 1 | S. cerevisiae deletion strains, locus YKL085W, strain MDH1 (second series), stronger effect = lower value 0.995 | S. cerevisiae deletion strains, locus YKL085W, strain MDH1, stronger effect = lower value 0.995 | S. cerevisiae deletion strains, locus YKL160W, strain elf1, stronger effect = lower value 0.998 | S. cerevisiae deletion strains, locus YKL190W, strain CNB1, stronger effect = lower value 1.01 | S. cerevisiae deletion strains, locus YKR001C, strain vps1, stronger effect = lower value 1.03 | S. cerevisiae deletion strains, locus YKR026C, strain gcn3, stronger effect = lower value 0.969 | S. cerevisiae deletion strains, locus YKR091W, strain srl3, stronger effect = lower value 0.999 | S. cerevisiae deletion strains, locus YLL001W, strain dnm1, stronger effect = lower value 0.973 | S. cerevisiae deletion strains, locus YLL026W, stronger effect = lower value 0.996 | S. cerevisiae deletion strains, locus YLL041C, strain sdh2, stronger effect = lower value 0.993 | S. cerevisiae deletion strains, locus YLR027C, strain aat2, stronger effect = lower value 0.998 | S. cerevisiae deletion strains, locus YLR039C, strain RIC1, stronger effect = lower value 1.02 | S. cerevisiae deletion strains, locus YLR058C, strain SHM2, stronger effect = lower value 1.02 | S. cerevisiae deletion strains, locus YLR102C, strain apc9, stronger effect = lower value 0.997 | S. cerevisiae deletion strains, locus YLR113W, strain HOG1, stronger effect = lower value 1.01 | S. cerevisiae deletion strains, locus YLR221C, strain rsa3, stronger effect = lower value 0.994 | S. cerevisiae deletion strains, locus YLR258W, strain gsy2, stronger effect = lower value 1.02 | S. cerevisiae deletion strains, locus YLR262C, strain YPT6 (second series), stronger effect = lower value 0.978 | S. cerevisiae deletion strains, locus YLR262C, strain YPT6, stronger effect = lower value 1.02 | S. cerevisiae deletion strains, locus YLR268W, strain sec22, stronger effect = lower value 1.01 | S. cerevisiae deletion strains, locus YLR320W, strain mms22, stronger effect = lower value 1.01 | S. cerevisiae deletion strains, locus YLR330W, strain CHS5, stronger effect = lower value 1.01 | S. cerevisiae deletion strains, locus YLR342W, strain FKS1 (second series), stronger effect = lower value 1.04 | S. cerevisiae deletion strains, locus YLR342W, strain FKS1, stronger effect = lower value 1.01 | S. cerevisiae deletion strains, locus YLR357W, strain rsc2, stronger effect = lower value 0.99 | S. cerevisiae deletion strains, locus YLR370C, strain arc18, stronger effect = lower value 1.01 | S. cerevisiae deletion strains, locus YLR371W, strain rom2, stronger effect = lower value 1.01 | S. cerevisiae deletion strains, locus YLR384C, strain iki3, stronger effect = lower value 0.994 | S. cerevisiae deletion strains, locus YLR418C, strain cdc73, stronger effect = lower value 1 | S. cerevisiae deletion strains, locus YML016C, strain PPZ1, stronger effect = lower value 1.01 | S. cerevisiae deletion strains, locus YML032C, strain rad52, stronger effect = lower value 1.02 | S. cerevisiae deletion strains, locus YML120C, strain ndi1, stronger effect = lower value 0.996 | S. cerevisiae deletion strains, locus YML124C, strain tub3, stronger effect = lower value 1 | S. cerevisiae deletion strains, locus YMR058W, strain fet3, stronger effect = lower value 0.994 | S. cerevisiae deletion strains, locus YMR078C, strain ctf18, stronger effect = lower value 1 | S. cerevisiae deletion strains, locus YMR125W, strain sto1, stronger effect = lower value 0.996 | S. cerevisiae deletion strains, locus YMR129W, stronger effect = lower value 0.988 | S. cerevisiae deletion strains, locus YMR205C, strain PFK2, stronger effect = lower value 1.02 | S. cerevisiae deletion strains, locus YMR223W, strain ubp8, stronger effect = lower value 1.04 | S. cerevisiae deletion strains, locus YMR231W, strain pep5, stronger effect = lower value 0.988 | S. cerevisiae deletion strains, locus YMR263W, strain SAP30, stronger effect = lower value 1.04 | S. cerevisiae deletion strains, locus YMR307W, strain GAS1, stronger effect = lower value 0.987 | S. cerevisiae deletion strains, locus YNL067W, strain RPL9B, stronger effect = lower value 1.01 | S. cerevisiae deletion strains, locus YNL071W, strain lat1, stronger effect = lower value 1.01 | S. cerevisiae deletion strains, locus YNL128W, strain TEP1, stronger effect = lower value 1.01 | S. cerevisiae deletion strains, locus YNL153C, strain GIM3, stronger effect = lower value 1.03 | S. cerevisiae deletion strains, locus YNL183C, strain NPR1, stronger effect = lower value 0.946 | S. cerevisiae deletion strains, locus YNL209W, strain ssb2, stronger effect = lower value 0.998 | S. cerevisiae deletion strains, locus YNL233W, strain BNI4, stronger effect = lower value 1.02 | S. cerevisiae deletion strains, locus YNL248C, strain rpa49, stronger effect = lower value 0.996 | S. cerevisiae deletion strains, locus YNL250W, strain rad50, stronger effect = lower value 1 | S. cerevisiae deletion strains, locus YNL271C, strain bni1, stronger effect = lower value 0.998 | S. cerevisiae deletion strains, locus YNL298W, strain CLA4, stronger effect = lower value 1.02 | S. cerevisiae deletion strains, locus YNL307C, strain MCK1, stronger effect = lower value 1.01 | S. cerevisiae deletion strains, locus YNL322C, strain KRE1 (second series), stronger effect = lower value 0.99 | S. cerevisiae deletion strains, locus YNL322C, strain KRE1, stronger effect = lower value 1.01 | S. cerevisiae deletion strains, locus YNR049C, strain mso1, stronger effect = lower value 0.996 | S. cerevisiae deletion strains, locus YNR052C, strain pop2, stronger effect = lower value 1.02 | S. cerevisiae deletion strains, locus YOL006C, strain TOP1, stronger effect = lower value 1 | S. cerevisiae deletion strains, locus YOL012C, strain htz1 0.841 | S. cerevisiae deletion strains, locus YOL147C, strain pex11, stronger effect = lower value 0.997 | S. cerevisiae deletion strains, locus YOR001W, strain rrp6, stronger effect = lower value 0.998 | S. cerevisiae deletion strains, locus YOR061W, strain CKA2, stronger effect = lower value 1.01 | S. cerevisiae deletion strains, locus YOR069W, strain VPS5, stronger effect = lower value 1 | S. cerevisiae deletion strains, locus YOR070C, strain gyp1, stronger effect = lower value 0.995 | S. cerevisiae deletion strains, locus YOR080W, strain dia2, stronger effect = lower value 1 | S. cerevisiae deletion strains, locus YOR083W, strain WHI5, stronger effect = lower value 0.993 | S. cerevisiae deletion strains, locus YOR106W, strain vam3, stronger effect = lower value 0.999 | S. cerevisiae deletion strains, locus YOR136W, strain idh2, stronger effect = lower value 1 | S. cerevisiae deletion strains, locus YOR144C, strain elg1, stronger effect = lower value 0.99 | S. cerevisiae deletion strains, locus YOR184W, strain ser1, stronger effect = lower value 1.02 | S. cerevisiae deletion strains, locus YOR231W, strain MKK1, stronger effect = lower value 1 | S. cerevisiae deletion strains, locus YOR265W, strain rbl2, stronger effect = lower value 0.993 | S. cerevisiae deletion strains, locus YOR270C, strain vph1, stronger effect = lower value 1.08 | S. cerevisiae deletion strains, locus YOR290C, strain snf2, stronger effect = lower value 0.973 | S. cerevisiae deletion strains, locus YOR316C, strain cot1, stronger effect = lower value 0.994 | S. cerevisiae deletion strains, locus YPL051W, strain arl3, stronger effect = lower value 0.99 | S. cerevisiae deletion strains, locus YPL055C, strain LGE1, stronger effect = lower value 1.03 | S. cerevisiae deletion strains, locus YPL078C, strain atp4, stronger effect = lower value 0.994 | S. cerevisiae deletion strains, locus YPL106C, strain sse1, stronger effect = lower value 0.981 | S. cerevisiae deletion strains, locus YPL240C, strain hsp82, stronger effect = lower value 1.01 | S. cerevisiae deletion strains, locus YPL241C, strain CIN2, stronger effect = lower value 1.01 | S. cerevisiae deletion strains, locus YPL256C, strain CLN2, stronger effect = lower value 0.967 | S. cerevisiae deletion strains, locus YPR119W, strain clb2, stronger effect = lower value 1 | S. cerevisiae deletion strains, locus YPR141C, strain kar3, stronger effect = lower value 1 | S. cerevisiae deletion strains, locus YPR163C, strain tif3, stronger effect = lower value 1 | S. cerevisiae deletion strains, locus YPR167C, strain met16, stronger effect = lower value 1 | S. cerevisiae deletion strains, strain wtn01, stronger effect = lower value 1 | S. cerevisiae strains, strain wild type, stronger effect = lower value 1.02
